The full list was thinned out, with hits kept by preference.
IL1B secr inh – qHTS for Inhibitors of Inflammasome Signaling: IL-1-beta AlphaLISA Primary Screen. THP-1 LPS/ATP IL-1B secretion, AlphaLISA, 16 h; hits give low values. activity change, % at 57.5 µM. 360,000 compounds, 4.7% hits. AID 743279, 2014; in the data active = activity change below about -50%; inconclusive = mostly about -30% to -49%
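Secreted IL-1B measured by AlphaLISA bead assay after 16 h compound exposure of THP-1 cells; compounds (final up to 57.5 uM) added 1 h before LPS (250 ng/mL) and ATP (1.25 mM) stimulation; lower signal means less secretion.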
HT1080 IDH1KD tx – qHTS for induction of synthetic lethality in tumor cells producing 2HG: qHTS for the HT-1080-IDH1KD cell line; Potency, µM (top dose mostly 46.1 µM), without a hit: at the top dose activity, negative = toxicity, usual class: cytotoxic; HT-1080 IDH1 knockdown viability, ATP luminescence, 48 h; 360,000 compounds, 2% hits;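 note: potency is the fitted concentration of half-maximal effect; 0% = DMSO wells and -100% = cell-free medium wells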
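Assay cells: HT-1080 with IDH1 knockdown, 750 per well, RPMI/5% FBS. Exposure: 48 h at 37 °C following 2 h pre-incubation. Read: CellTiter-Glo luminescence; fitted concentration-response, curve class assigned.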
12-LOX inh – Primary qHTS assay for inhibitors of human arachidonate 12S-lipoxygenase (ALOX12): Round 2. Polyunsaturated fatty acid lipoxygenase ALOX12 (Homo sapiens), P18054. 580,000 compounds, 1.1% hits. Potency, µM (doses to about 108 µM), for inactives: at the top dose activity change, negative = inhibition, usual class: inhibitors. purified 12hLO, xylenol orange hydroperoxide absorbance; note: potency is the fitted concentration of half-maximal effect
Target sequence (P18054 whole entry, looked up): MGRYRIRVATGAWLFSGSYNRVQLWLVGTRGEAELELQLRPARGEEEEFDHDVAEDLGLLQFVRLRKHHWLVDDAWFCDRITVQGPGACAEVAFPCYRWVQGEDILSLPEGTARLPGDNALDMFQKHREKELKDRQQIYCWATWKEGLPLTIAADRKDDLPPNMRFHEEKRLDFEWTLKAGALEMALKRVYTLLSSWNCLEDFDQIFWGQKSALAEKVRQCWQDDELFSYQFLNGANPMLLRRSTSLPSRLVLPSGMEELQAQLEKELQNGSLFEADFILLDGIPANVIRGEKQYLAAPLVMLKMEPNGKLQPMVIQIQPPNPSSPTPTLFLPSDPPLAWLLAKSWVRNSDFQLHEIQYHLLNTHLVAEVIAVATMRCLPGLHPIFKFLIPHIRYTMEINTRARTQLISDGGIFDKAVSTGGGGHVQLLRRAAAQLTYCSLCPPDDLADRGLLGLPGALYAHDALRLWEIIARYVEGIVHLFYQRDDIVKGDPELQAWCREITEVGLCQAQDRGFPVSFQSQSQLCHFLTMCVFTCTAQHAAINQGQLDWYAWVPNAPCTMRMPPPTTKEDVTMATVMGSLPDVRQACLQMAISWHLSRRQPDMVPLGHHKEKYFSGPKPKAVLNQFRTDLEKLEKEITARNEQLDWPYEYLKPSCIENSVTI
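Hydroperoxide product was detected by ferrous iron/xylenol orange as the 573 to 405 nm absorbance ratio. Arachidonic acid at 40 uM (final) was turned over for 30 min at room temperature by 150 nM human 12hLO, pH 7.0 Hepes buffer, after 15 min compound preincubation.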
TDP1 cell CPT – qHTS for Inhibitors of human tyrosyl-DNA phosphodiesterase 1 (TDP1): qHTS in cells in presence of CPT; Potency, µM (series often up to 46.2 µM), inactives show at the highest dose activity change, negative = growth inhibition, hits mostly inhibitors; 420,000 compounds, 12% hits; chicken DT40 Tdp1-/-;hTDP1 cells + 20 nM CPT, ATP luminescence, 48 h; note: potency is the fitted concentration of half-maximal effect; nearly all actives have a fitted effect of over 55% in size
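Cell growth measured by CellTiter-Glo luminescence after a minimum 48 h, 37 C compound exposure with 20 nM CPT in Tdp1-knockout DT40 cells stably expressing hTDP1, seeded 400/well; qHTS titration format.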
DT40 TDP1 no CPT – qHTS for Inhibitors of human tyrosyl-DNA phosphodiesterase 1 (TDP1): qHTS in cells in absence of CPT. 420,000 compounds, 15% hits. DT40 Tdp1-/- hTDP1 cells, no CPT, ATP luminescence, 48 h. Potency, µM (titrated, usually from 46.2 µM), for the others: at the top dose activity change, negative = growth inhibition, actives largely listed as inhibitors; note: potency is the fitted concentration of half-maximal effect; nearly all actives have a fitted effect of over 55% in size
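Stably hTDP1-transfected Tdp1-null chicken DT40 cells were treated with library compounds minus camptothecin and grown for at least 48 hr at 37 °C, after which cellular ATP was quantified by luminescence.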
HT1080-NT tox – qHTS for induction of synthetic lethality in tumor cells producing 2HG: qHTS for the HT-1080-NT fibrosarcoma cell line. HT-1080-NT fibrosarcoma viability, CellTiter-Glo ATP luminescence, 48 h. Potency, µM (highest dose often 46.1 µM), without a hit: at the highest dose activity, negative = less viability, most hits filed as cytotoxic. 360,000 compounds, 1.6% hits. AID 686970, 2013;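 note: NT is the 2HG producing partner of a matched IDH1 knockdown line; potency is the fitted concentration of half-maximal effect; 0% = DMSO-treated cells and -100% = media-only wells without cells; nearly all actives have a fitted effect of over 55% in size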
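Compounds were tested in concentration-response format on HT-1080-NT cells for 48 hours at 37 degrees C. Cell viability came from CellTiter-Glo luminescence; curves were classified by r2, response magnitude and activity.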
Starred values were filed as active, the others as inactive; [ ] = dose if it differs, or a comment. Unless noted, calls come from the whole dose curve; as a rule, active = well fitted curve in the direction sought with a large enough effect; inconclusive = small, poorly fitted or top-dose-only effect, or another doubt; inactive = no such curve, though single readings can be large; an effect the other way counts as inactive or inconclusive. Unless noted, % is set by controls: 0 for no effect and ±100 for the full control effect.

Results for COc1ccc(Br)c(C(=O)Nc2cc3c(cc2N2CCCC2)n(C)c(=O)c(=O)n3C)c1 ?
12-LOX inh: 32%; TDP1 cell CPT: 16µM*; DT40 TDP1 no CPT: 21µM*

How did CC(=O)Nc1ccc(NC(=O)c2ccc3c(c2)NC(=O)c2ccccc2S3)cc1 do in these assays?
12-LOX inh: 3%; TDP1 cell CPT: -15%; DT40 TDP1 no CPT: 5%

What do the screens show for `CC(NC(=O)Nc1ccc(Cl)cc1)C(c1cccs1)N1CCOCC1` (stereo not drawn)?
IL1B secr inh: -4; HT1080 IDH1KD tx: inconclusive; 12-LOX inh: 0%[57.4 µM]; TDP1 cell CPT: inconclusive; DT40 TDP1 no CPT: inconclusive; HT1080-NT tox: inconclusive

How did CCOC(=O)C1=CCC(c2ccco2)N(S(=O)(=O)c2ccc(C)cc2)C1 (stereo not drawn) do in these assays?
IL1B secr inh: 55; HT1080 IDH1KD tx: -19%; 12-LOX inh: inconclusive; TDP1 cell CPT: inconclusive; DT40 TDP1 no CPT: inconclusive; HT1080-NT tox: -24%

Results for CC(=O)Nc1cccc(-c2ccnc3c2CC(C(=O)Nc2ccc(F)c(Cl)c2)O3)c1 (stereo not drawn) ?
IL1B secr inh: -18; HT1080 IDH1KD tx: inconclusive; 12-LOX inh: inconclusive; TDP1 cell CPT: 18µM*; DT40 TDP1 no CPT: 18µM*; HT1080-NT tox: inconclusive

What do the screens show for `O=C(COc1ccccc1[N+](=O)[O-])Nc1cccc(S(=O)(=O)NC2=NCCCCC2)c1`?
IL1B secr inh: -14; HT1080 IDH1KD tx: 9%; 12-LOX inh: inconclusive; TDP1 cell CPT: inconclusive; DT40 TDP1 no CPT: inconclusive; HT1080-NT tox: 6%

How did CCOc1ccc2ncc(S(=O)(=O)c3ccc(C)cc3)c(N3CCC4(CC3)OCCO4)c2c1 do in these assays?
IL1B secr inh: 0; HT1080 IDH1KD tx: -5%; 12-LOX inh: 11%; TDP1 cell CPT: inconclusive; DT40 TDP1 no CPT: 23µM*; HT1080-NT tox: -9%

How did Cc1ccc(-c2cc(C(F)F)n3ncc(C(=O)Nc4cn(C)nc4C)c3n2)cc1 do in these assays?
IL1B secr inh: -11; HT1080 IDH1KD tx: 18%; 12-LOX inh: -6%; TDP1 cell CPT: -19%; DT40 TDP1 no CPT: inconclusive; HT1080-NT tox: 17%

Results for Cc1nnc(SC(C)C(=O)Nc2ccc(F)c(Cl)c2)n1C (stereo not drawn) ?
12-LOX inh: -3%

What do the screens show for `Cc1noc(C)c1COc1ccccc1C(=O)NCCc1ccc(Cl)cc1`?
IL1B secr inh: -69*; HT1080 IDH1KD tx: 5%; 12-LOX inh: inconclusive; TDP1 cell CPT: inconclusive; DT40 TDP1 no CPT: inconclusive; HT1080-NT tox: 10%

What do the screens show for `C=CCn1c(SCCO)nc2c1c(=O)n(C)c(=O)n2C`?
12-LOX inh: -19%

How did Cc1ccc(-c2onc(C)c2C)cc1S(=O)(=O)NC1CCCCC1 do in these assays?
12-LOX inh: -31%; TDP1 cell CPT: inconclusive; DT40 TDP1 no CPT: 26µM*

What do the screens show for `Cc1ccccc1C(=O)N1CCN(c2ncnc3c2cnn3-c2ccccc2)CC1`?
IL1B secr inh: inconclusive; HT1080 IDH1KD tx: -13%; 12-LOX inh: 6%; TDP1 cell CPT: 21µM*; DT40 TDP1 no CPT: 23µM*; HT1080-NT tox: -13%

How did Clc1ccc(CSc2ncnc3c2ncn3C2CCCCO2)cc1 (stereo not drawn) do in these assays?
IL1B secr inh: -26; HT1080 IDH1KD tx: -29%; 12-LOX inh: 7%; TDP1 cell CPT: inconclusive; DT40 TDP1 no CPT: 16µM*; HT1080-NT tox: -19%

How did COc1ccccc1N1CCN(C(=O)c2cccc(S(=O)(=O)N3CCCCCC3)c2)CC1 do in these assays?
IL1B secr inh: 4; HT1080 IDH1KD tx: -3%; 12-LOX inh: -5%; TDP1 cell CPT: inconclusive; DT40 TDP1 no CPT: 18µM*; HT1080-NT tox: -3%[9.24 µM]

Results for COc1ccc(C)cc1NC(=O)Cn1cccc1-c1nc(-c2ccc(F)cc2)no1 ?
12-LOX inh: 2%

Results for Cc1cccc(-n2ncc3c(=O)[nH]c(SCC(=O)N4CC(=O)Nc5ccccc54)nc32)c1 ?
IL1B secr inh: 47; HT1080 IDH1KD tx: 7%; 12-LOX inh: 0%; TDP1 cell CPT: inconclusive; DT40 TDP1 no CPT: 16µM*; HT1080-NT tox: 1%

What do the screens show for `ON(CCc1ccccn1)Cc1ccccc1`?
IL1B secr inh: -3; HT1080 IDH1KD tx: 4%; 12-LOX inh: inconclusive; TDP1 cell CPT: -11%; DT40 TDP1 no CPT: -4%; HT1080-NT tox: 4%

How did CCOC(=O)C1=C(C)N=c2s/c(=C\c3ccc(C(=O)O)cc3)c(=O)n2C1c1ccc(F)cc1 (stereo not drawn) do in these assays?
IL1B secr inh: -7; HT1080 IDH1KD tx: 2%; 12-LOX inh: inconclusive; TDP1 cell CPT: -11%; DT40 TDP1 no CPT: 1%; HT1080-NT tox: 0%

How did Cc1ccc(NC(=S)NCCN(C2CCCCC2)C2CCCC2)cc1C do in these assays?
IL1B secr inh: -67*; HT1080 IDH1KD tx: inconclusive; 12-LOX inh: inconclusive; TDP1 cell CPT: 21µM*; DT40 TDP1 no CPT: inconclusive; HT1080-NT tox: inconclusive

What do the screens show for `COc1cc(C2NC(=O)C(C#N)=C(S)N2c2ccccc2)ccc1OC(C)C` (stereo not drawn)?
IL1B secr inh: -11; HT1080 IDH1KD tx: 6%; 12-LOX inh: 14µM*; TDP1 cell CPT: inconclusive; DT40 TDP1 no CPT: inconclusive; HT1080-NT tox: 1%

What do the screens show for `CN(C)/C=N/C(=S)Nc1ccc(Cl)cc1`?
IL1B secr inh: -13; HT1080 IDH1KD tx: -2%; 12-LOX inh: -27%; TDP1 cell CPT: -12%; DT40 TDP1 no CPT: inconclusive; HT1080-NT tox: 1%

Results for CCOC(=O)Cc1csc(NC(=O)c2cc3c(s2)CCCC3)n1 ?
IL1B secr inh: -3; HT1080 IDH1KD tx: inconclusive; 12-LOX inh: -23%; TDP1 cell CPT: inconclusive; DT40 TDP1 no CPT: inconclusive; HT1080-NT tox: -29%

Results for CC(C)C(=O)N1CCCC2(CNS(=O)(=O)c3cccnc3O2)C1 (stereo not drawn) ?
12-LOX inh: 2%[6.33 µM]

Results for CCc1ccc(N2CC(c3noc(-c4ccc(OC)nc4)n3)CC2=O)cc1 (stereo not drawn) ?
12-LOX inh: 16%

What do the screens show for `Cc1ccc(C)n1-c1nnc(N2CCCC(C(=O)NCc3cccc(Cl)c3)C2)s1` (stereo not drawn)?
12-LOX inh: -17%; TDP1 cell CPT: 21µM*; DT40 TDP1 no CPT: 12µM*
